mHTT-CaM PPI inh – inhibitors of human mutant huntingtin-calmodulin interaction; P42858; AlphaScreen His-mHTT/GST-CaM binding, luminescence; inhibition, % at 15 µM; 190,000 compounds, 3.6% hits; AID 1671202;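 also: 0% = both proteins with DMSO and 100% = one protein alone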
Pf apPOL block – Pf-apPOL DNA polymerase inhibition; Recombinant Pf-apPOL, molecular beacon fluorescence, 1.5 h; inhibition, % at 10 µM; 210,000 compounds, 0.25% hits; AID 1794808
Active calls of the source: *; i = inactive; . = not tested or not shown. Most compounds without a hit are left out; they make up all but 3.6% or so of the library. Rule as the data show it: active = inhibition above about 50%; inactive = the rest.

SMILES	mHTT-CaM PPI inh	Pf apPOL block
COc1c(C(=O)N2CCN(c3ccccc3)CC2)sc2cccc(F)c12	64*	0
Cc1cc(C2CCCN2C(=O)Nc2ccccc2C)on1 (centres undefined)	0	7
Cc1cc(Cl)nc(Cl)c1C(=O)Nc1ccccc1F	-1	-4
O=C(c1ccco1)N1CCC(c2ccn3ncc(C(=O)N4CCOCC4)c3c2)CC1	0	0
O=C(Nc1cccc(F)c1)C1CC1c1ccccc1 (centres undefined)	-10	-4
O=C1OC(c2cccc(F)c2)=N/C1=C\c1ccc(F)cc1	6	-3
CCn1ccc2c(cc(C(=O)Nc3ccccc3F)n2C)c1=O	-3	-3
Cc1nn(-c2nc3ccccc3s2)c2c1C(c1ccccc1)CC(=O)N2 (centres undefined)	-4	1
CCC(=O)NC(=O)NC(c1ccccc1)c1ccccc1	-5	0
COc1ccc(CN2COc3ccc4c(=O)c(-c5ccccc5)c(C)oc4c3C2)cc1	12	-9
Cn1nc(C(=O)NCc2ccncc2)cc1-c1ccc(F)c(F)c1	-3	0
Cc1ccc(-c2nc(C(=O)Nc3ccc(Cl)cc3)cs2)n1C	-7	-5
Cc1ccc(N2C(=O)CC(NCCc3c[nH]c4ccccc34)C2=O)cc1 (centres undefined)	18	-2
CC(C)(C)c1ccc(N=NC2C(=O)NN=C2N)cc1 (centres undefined)	.	-3
Cc1cc(Cl)ccc1NC(=O)CN1CCN(Cc2ccc3c(c2)OCO3)CC1	54*	-7
CC1=NS(=O)(=O)N(C)C=C1C(=O)OCc1cccc(Cl)c1	-4	-7
CNc1nccc(N2CCC(CC(=O)N3CCN(c4cccc(C)c4)CC3)CC2)n1	11	2
CCSc1ccc(Cc2nnc(NC(=O)c3cc(C)on3)o2)cc1	-3	-14
CC(=O)Nc1ccc(N=Cc2ccccc2O)cc1	4	0
O=C(CN1C(=O)C(c2ccccc2)=NC12CCCCCC2)Nc1cccc(F)c1	52*	-9
COCC(C)(O)CNC(=O)Nc1ccc(C(C)(C)C)cc1 (centres undefined)	-20	-6
O=C(NC1=NN(C(=O)c2ccccc2)C(c2ccccc2)N1C(=O)c1ccccc1)c1ccccc1 (centres undefined)	.	-23
Cc1cc(C)cc(N2COc3cc4c(cc3C2)OCO4)c1	53*	1
O=C(NC(c1cccc([N+](=O)[O-])c1)c1cc(Cl)c2cccnc2c1O)c1cccnc1 (centres undefined)	79*	-6
CCCc1noc(-c2cccnc2N2CCCN(Cc3cc(F)cc(F)c3)CC2)n1	-52	-4
SMILES	mHTT-CaM PPI inh	Pf apPOL block
CCN(C(=O)c1cnc2n(c1=O)CCS2)c1ccccc1	3	-1
CC1C(=O)N(Cc2cn(Cc3ccco3)nn2)CCS(=O)(=O)N1Cc1ccc(-c2ccc(F)cc2Cl)cc1 (centres undefined)	81*	4
O=C(c1ccccc1)N1CCC(CCNS(=O)(=O)c2ccccc2)CC1	50*	1
CCN(CC)C(=O)C1CCN(c2nc3ccc(-c4cccs4)nc3s2)CC1	64*	-1
O=C(Nc1ccc2ncnc(N3CCCCC3)c2c1)c1cccc(F)c1	1	-1
O=C(NC1=NCCS1)C12CC3CC(C1)CC(c1ccccc1)(C3)C2	1	-10
COc1c(Cl)cnn(-c2ccccc2)c1=O	-2	-4
CN(CC(=O)N1N=C(c2ccc(F)cc2)CC1c1ccc(F)cc1)C(=O)C1CC1 (centres undefined)	22	-1
CC(C)Oc1ccccc1/C=C1\C(=O)NN(c2ccc(Cl)c(Cl)c2)C1=O	49	-3
COc1ccc(C=C2Oc3c(cc4c(c3C)OCN(Cc3ccco3)C4)C2=O)cc1OC	0	-11
Cc1cccc(NC(c2ccccn2)c2ccc3ccc(C)nc3c2O)n1 (centres undefined)	99*	-3
CC(=O)c1ccc(NC(=O)c2ccc(S(=O)(=O)c3ccc(Cl)cc3)cc2)cc1	1	-1
COc1cc(C=CC(=O)c2c(-c3ccccc3)c3cc(Cl)ccc3[nH]c2=O)cc(OC)c1OC	100*	1
Cc1cccc(CNc2ccc3c(c2)OCO3)c1	100*	3
Cc1ccc[n+](CC(=O)c2ccc(N3C(=O)c4ccccc4C3=O)cc2)c1	1	-4
Cc1nc2ncccn2c1-c1csc(Nc2ccccc2)n1	97*	-1
CC1=NN(c2ccccc2)C(=O)/C1=C/c1ccc(N(C)C)cc1	42	-7
COc1nccnc1NS(=O)(=O)c1ccc(NC(=O)COc2cc(C)c(Cl)c(C)c2)cc1	50*	9
O=C(O)C1CSC(c2ccc(Cl)c(Cl)c2)N1 (centres undefined)	2	4
CC(O)(CNC(=O)COc1ccc(F)cc1)c1ccccc1 (centres undefined)	-16	-2
CN1C(=O)c2ccccc2C(C(=O)Nc2ccc(F)cc2Cl)C1c1cccs1 (centres undefined)	-4	-2
CCCn1cc(S(=O)(=O)NCc2cccc(Cl)c2)c2cccnc21	14	10
CCCOc1ccc(C=Nc2ccc(S(=O)(=O)Nc3ccccn3)cc2)cc1	-5	-5
COc1ccc(OC)c(Nc2nc(Cl)nc(Nc3cc(OC)ccc3OC)n2)c1	53*	-2
CC(C)c1nc(CN2CCCCC2C)cc(=O)[nH]1 (centres undefined)	-4	-6
SMILES	mHTT-CaM PPI inh	Pf apPOL block
Cc1cc(C)cc(-n2nc3c(c2NC(=O)c2ccco2)CSC3)c1	65*	-10
Cn1ncc(N2CCCC(C(=O)NCCCN3CCCCC3)C2)cc1=O (centres undefined)	-2	-3
COc1ccc(Cl)cc1NC(=O)c1c(NCc2cccnc2)sc2c1CCC2	93*	-16
COc1ccc(CCNC(=O)Nc2cc(F)c(F)cc2Cl)cc1OC	0	-4
CC(C)C(=O)Nc1cc(-c2ccccc2)nn1-c1ccccc1Cl	-7	-3
Cc1ccc(-c2ccc(CN3C(C(C)C)C(=O)N(Cc4cn(CCC5OCCO5)nn4)CCS3(=O)=O)cc2)c(C)c1 (centres undefined)	74*	-3
COc1ccc(OC)c(N2CCN(Cc3ccccc3F)C(C)C2=O)c1 (centres undefined)	22	0
COc1cc(NC(=O)COc2ccccc2[N+](=O)[O-])c(OC)cc1Cl	9	3
Cc1ccc(CN2C(=O)C(=O)c3cc(Br)ccc32)cc1	51*	0
COc1ccc([C@@H]2C[C@@H](c3ccccc3)Oc3cc(C)cc(C)c32)cc1	-8	-6
COCCCNC(=O)C1CCN(Cc2cc3ccccc3n2Cc2cccc(F)c2)CC1	51*	4
Cc1noc(C)c1Sc1ccccc1[N+](=O)[O-]	-1	0
Cc1cc(C)n2nc(SCC(=O)Nc3ccc(C)c(Cl)c3)nc2n1	51*	-9
COCCCNC(=O)CSC1=Nc2ccccc2C2=NC(Cc3ccccc3)C(=O)N12 (centres undefined)	1	1
COc1ccccc1-c1nc(C2CCN(C(=O)Cc3c[nH]c4ccccc34)CC2)no1	76*	-6
Cn1c(=O)n(C)c2cc(/C=C(\C#N)c3nc4ncc(Br)cc4[nH]3)ccc21	10	6
CCCN1N=C(C(=O)N2CCCCC2)S(=O)(=O)c2ccccc21	-1	-6
COc1ccc(/C=C/c2nc(N)nc(-c3ccccc3O)n2)cc1	32	-5
CCC1CN(C(=O)Nc2ccc(C)c(F)c2)c2ccccc2O1 (centres undefined)	-4	-2

Bioassay records from PubChem BioAssay.
